# Results filed as inconclusive are left out. A call without a number means that no potency is given here. Activity calls are given as the source filed them. Calls come from the whole dose curve; as a rule, active = well fitted cell-killing curve with a large enough effect; inconclusive = small, poorly fitted or top-dose-only effect; inactive = flat fitted curve, though single readings scatter.
# Experiment: qHTS of pediatric cancer cell lines to identify multiple opportunities for drug repurposing: Primary screen for TC32 cells (AID 1347089); note: nearly all actives have a fitted effect of over 60% in size
# Details: TC32 Ewing sarcoma viability, CellTiter-Glo luminescence, 48 h; series mostly up to 45.8 µM
# Source text: Drug repurposing or repositioning has been offered as a strategy for drug development in oncology programs. This approach has special potential for childhood cancers and other rare or orphan diseases, where the expected return on new drug development has been a disincentive to pharmaceuticals.
# In this project we exploit the poly-pharmacology of drugs to discover new indications via phenotypic screening of a panel of 19 well-characterized cell lines derived from solid tumors seen in children and adolescents. The goal is to identify approved drugs with previously unrecognized anticancer properties that has the potential to reveal new mechanisms and biological processes involved in carcinogenesis or drug resistance. We employed a titration-based paradigm (quantitative high-throughput screening or qHTS), where all compounds were tested at multiple concentrations for their effect on cell viability. Concentration-response curves (CRCs) were derived directly from the primary screen, and both potency and efficacy values were used to identify compounds with robust bioactivity profiles. We screened the NIH Chemical Genomics Center (NCGC) Pharmaceutical Collection (NPC) and Mechanism Interrogation Plate (MIPE) small molecule collections of approved and investigational compounds against these cell lines; and measured metabolically active cells after 48 hours of compound treatment as a proxy for cell viability.
# Assay Submitter: Nathalia J. Martinez, National Center for Advancing Translational Sciences, National Institutes of Health, Rockville, MD, USA; email: natalia.martinez@nih.gov
# [1] Shen, M et al. Quantitative high-throughput phenotypic screening of pediatric cancer cell lines identifies multiple opportunities for drug repurposing. Oncotarget 2017 Dec 19;9(4):4758-4772. PMID 29435139.
# The cells were obtained from University of North Carolina (UNC), Pediatric Preclinical Testing Program (PPT), and Coriell Institute (CI).
# qHTS cell viability assay:
# Cells were assayed in growth media at a density of 500-1,000 cells/well. Five microliters of cells were dispensed into 1,536-well, white, solid-bottom, TC-treated plates (Greiner Bio One) using a multidrop dispenser and incubated at 37 degrees C, 5% CO2, under a humidified atmosphere for 5 hours. Twenty-three nanoliters of compounds and controls (neutral control DMSO or positive control bortezomib at final concentration of 2.3 uM) were subsequently transferred by Kalypsys pintool. For primary screens, the MIPE collection was tested at 11-point dilutions (final concentrations range from 0.78 nM to 46 µM) and the NPC collection at 8-point dilutions (final concentrations range from 0.59 nM to 46 µM). Compounds tested in follow-up screens were assayed at 11-point dilutions. Cells were incubated for 48 hours, followed by addition of 3 uL of CellTiter-Glo (Promega). After a 15min incubation at room temperature, samples were analyzed for luminescence intensity using a ViewLux High-throughput CCD imager equipped with clear filters.
# Potency is the fitted concentration of half-maximal effect.
row,Structure (SMILES),Potency
1,CC(C)C(Br)C(=O)NC(N)=O (stereo not given),inactive
2,C[C@H](N)[C@H](O)c1ccc(O)c(O)c1,inactive
3,CC#C[C@]1(O)CC[C@H]2[C@@H]3C[C@H](C)C4=CC(=O)CC[C@]4(C)[C@H]3CC[C@@]21C,inactive
4,COc1ccc(C(=O)N2CCCC2=O)cc1,inactive
5,CC(C)[N+](C)(CCC(C(N)=O)(c1ccccc1)c1ccccc1)C(C)C,inactive
6,CCCCC1C(=O)NC(=O)N(C2CCCCC2)C1=O (stereo not given),inactive
7,CCC1(c2cccc(O)c2)CCCCN(C)C1 (stereo not given),inactive
8,CCC(=O)O[C@H]1CC[C@H]2[C@@H]3CCC4=CC(=O)CC[C@]4(C)[C@H]3CC[C@]12C,inactive
9,O=C1CN2CCOC2(c2ccccc2Cl)c2cc(Cl)ccc2N1 (stereo not given),inactive
10,NCc1cccnc1,inactive
11,CC(C)(C)OC(=O)c1ncn2c1[C@@H]1CCCN1C(=O)c1c(Br)cccc1-2,inactive
12,NC1(c2ccccc2)CCCCC1,inactive
13,NC(=O)CN1CCCC1=O,inactive
14,C[C@H]1C(=O)O[C@@H]2CCN3CC=C(COC(=O)[C@](C)(O)[C@]1(C)O)[C@H]23,inactive
15,CN1C(=O)CN=C(c2ccccc2)c2cc(Cl)ccc21,inactive
16,CCCCCCCCC(=O)NCc1ccc(O)c(OC)c1,inactive
17,COCC(=O)N(c1c(C)cccc1C)C(C)C(=O)OC (stereo not given),inactive
18,COc1ccc(CN2CCNCC2)c(OC)c1OC,inactive
19,O=C(CCCCl)c1ccc(F)cc1,inactive
20,CCC1(CC)C(=O)NC(=O)NC1=O,inactive

row,Structure (SMILES),Potency
1,CCC1(c2ccccc2)CCC(=O)NC1=O (stereo not given),inactive
2,CNC(C)Cc1ccccc1OC (stereo not given),inactive
3,CCOC(=O)NC(O)C(Cl)(Cl)Cl (stereo not given),inactive
4,CCOC(=O)C1(c2ccccc2)CCN(CCc2ccc(N)cc2)CC1,inactive
5,CC(C(O)c1ccccc1)N(C)C/C=C/c1ccccc1 (stereo not given),inactive
6,Cc1ccc([N+](=O)[O-])[c]2c1[O][Hg]2,0.264 µM (active)
7,C#C[C@]1(O)CC[C@H]2[C@@H]3CCC4=CC(=O)CCC4=C3C=C[C@@]21CC,inactive
8,C[C@]12CC[C@H]3[C@@H](CCC4=CC(=O)CC[C@@H]43)[C@@H]1CC[C@@H]2O,inactive
9,CN(C)CCc1c[nH]c2cccc(O)c12,inactive
10,c1ccc2nc(N3CCNCC3)ccc2c1,inactive
11,ClCc1cccc(Cl)c1,inactive
12,COc1cc(C[C@@H](C)N)c(OC)cc1C,inactive
13,Cc1nc2ccccc2c(=O)n1-c1ccccc1Cl,inactive
14,CN1C(=O)CN=C(c2ccccc2)c2cc([N+](=O)[O-])ccc21,inactive
15,CCN(CC)Cc1nccn1-c1ccc([N+](=O)[O-])cc1C(=O)c1ccccc1Cl,inactive
16,CC(Cc1ccccc1)NCCCCl (stereo not given),inactive
17,CC(C)=C[C@@H]1[C@@H](C(=O)OCc2coc(Cc3ccccc3)c2)C1(C)C,inactive
18,CCCN(CCC)CCc1c[nH]c2ccccc12,inactive
19,CN(C)CCc1c[nH]c2ccccc12,inactive
20,CC(CC(C#N)(c1ccccc1)c1ccccc1)N(C)C (stereo not given),inactive

# Source: PubChem BioAssay (NCATS)
